Results filed as inconclusive are left out. A call without a number means that no potency is given here. Activity calls are given as the source filed them. Unless noted, calls come from the whole dose curve; as a rule, active = well fitted curve in the direction sought with a large enough effect; inconclusive = small, poorly fitted or top-dose-only effect, or another doubt; inactive = no such curve, though single readings can be large; an effect the other way counts as inactive or inconclusive.
How the values were obtained:
[1] = molecular target: Cytochrome P450 3A4 (Homo sapiens) (UniProt P08684); test: qHTS Assay for Activators of Cytochrome P450 3A4 (AID 885); note: nearly all actives have a fitted effect of over 65% in size
Outline: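 Steps: enzyme/substrate mix dispensed; compound added, 10 min RT; NADPH regeneration solution added, 60 min RT; luciferin detection buffer stops reaction; 20 min later luminescence measured.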

[2] = Confirmation and Secondary Assay for Modulators of Hemoglobin Beta Chain Splicing at IVS2 654 locus (AID 910);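 note: HeLa cells stably carrying EGFP split by mutant beta-globin IVS2-654 intron; per-well total GFP intensity by laser scanning cytometry after 2-day treatment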
Outline: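 Readout: per-well total peak green fluorescence (488 nm ex, 500–520 nm em) from objects 5–250 µm, reflecting correct splicing of an EGFP-654 reporter. Compounds were applied for 2 days at 37 °C to overnight-plated HeLa EGFP-654 cells; controls were DMSO and 500 nM IVS2-654 PNA.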

[3] = Confirmation and Secondary Assay for Modulators of Hemoglobin Beta Chain Splicing at IVS2 705 locus (AID 930);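 note: HeLa cells stably expressing the EGFP-705 splicing reporter; GFP fluorescence per well restored by corrected splicing of the IVS2-705 intron in EGFP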
Outline: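 First, HeLa EGFP-705 cells are seeded at 500/well in Optimem with 2% FCS and left overnight. Next, compound or DMSO is added for 2 days. Finally wells are laser-scanned and total peak GFP intensity scored.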

[4] = S16 Schwann cell viability assay (CellTiter-Glo assay) (AID 624031);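 note: native untransfected S16 rat Schwann cells; nearly all actives have a fitted effect of over 70% in size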
Outline: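 Counter-screen for cytotoxicity: parental S16 rat Schwann cells lacking the PMP22 reporters, treated 24 h with compound, viability from cellular ATP by CellTiter-Glo luminescence, normalized to DMSO (0%) and no-cell wells.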

CP203 = test: qHTS profiling for inhibitors of Plasmodium falciparum proliferation (AID 504749); note: nearly all actives have a fitted effect of over 60% in size; note: potency is the fitted concentration of half-maximal effect; settings: P. falciparum in erythrocytes, SYBR Green DNA, 72 h; series mostly up to 12.8 µM
Outline: (§1)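 Three-day growth assay of blood-stage parasites in erythrocytes (0.3% parasitemia, 2.5% hematocrit) at 37 C, 5% CO2, quantified by SYBR Green DNA staining after overnight detergent lysis.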

CP260 = test: as above; settings: P. falciparum in erythrocytes, SYBR Green DNA, 72 h; series mostly up to 12.8 µM
Outline: as §1

CP265 = test: as above; settings: P. falciparum in erythrocytes, SYBR Green DNA, 72 h; series mostly up to 12.8 µM
Outline: as §1

CP335 = test: as above; settings: P. falciparum in erythrocytes, SYBR Green DNA, 72 h; series mostly up to 12.8 µM
Outline: as §1

DFO2036 = test: as above; settings: P. falciparum in erythrocytes, SYBR Green DNA, 72 h; series mostly up to 12.8 µM
Outline: as §1

DIV14 = test: as above; settings: P. falciparum in erythrocytes, SYBR Green DNA, 72 h; series mostly up to 12.8 µM
Outline: as §1

W2 = test: as above; settings: P. falciparum in erythrocytes, SYBR Green DNA, 72 h; series mostly up to 12.8 µM
Outline: as §1

[5] = molecular target: Cytochrome P450 3A4 (Homo sapiens) (UniProt P08684); test: qHTS Assay for Inhibitors and Substrates of Cytochrome P450 3A4 (AID 884); note: nearly all actives have a fitted effect of over 50% in size
Outline: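 20 nM human CYP3A4 with 25 uM Luciferin-PPXE (at KM) in 200 mM KPO4, preincubated 10 min with compound; NADPH regeneration started a 60 min RT reaction. Luciferin detected by luminescence, normalized to 57 uM ketoconazole as full inhibition.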

[6] = S16 Schwann cell PMP22 intronic element firefly luciferase assay (AID 624032); note: nearly all actives have a fitted effect of over 30% in size; note: potency is the fitted concentration of half-maximal effect
Outline: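 Luciferase reporter of PMP22 intronic-element expression in stably transfected S16 rat Schwann cells, read by ONE-Glo luminescence after 24 h compound exposure at 37 C. Activity scaled between DMSO (0%) and positive-control PTC124; concentration-effect curves quality-classified.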

[7] = S16 Schwann cell PMP22 intronic element beta-lactamase assay (AID 624044; calls by dose curve; note: nearly all actives have a fitted effect of over 15% in size)
Outline: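 Rat S16 Schwann cells with beta-Lac driven by a PMP22 intronic element, compound-treated 24 h at 37 °C. LiveBLAzer FRET B/G read: 460 nm normalized to potassium clavulanate vs DMSO; 535 nm FRET as viability; concentration-effect curves classified.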

[8] = molecular target: 3',5'-cyclic-AMP phosphodiesterase 4B (Homo sapiens) (UniProt Q07343); test: qHTS Assay for Inhibitors of PDE-IV (AID 607; active = well fitted activation curve with a large enough effect in the main read-out, with a control signal flat, not every such curve was filed as active)
Outline: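 The readout is membrane depolarisation from a cAMP-sensing CNG channel, detected with a potential dye at ex 535/em 590. Cells were HEK293-derived (endogenous PDE-IV) at 1000 cells/well, titrated up to 22.9 uM final.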

[9] = molecular target: Cytochrome P450 2D6 (Homo sapiens) (UniProt P10635); test: qHTS Assay for Inhibitors and Substrates of Cytochrome P450 2D6 (AID 891);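 note: luciferin methyl ether substrate demethylated by CYP2D6 with NADPH regeneration; nearly all actives have a fitted effect of over 60% in size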
Outline: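 Human CYP2D6 (5 nM) with 30 uM Luciferin-ME EGE (at Km) in 100 mM KPO4, compound preincubated 10 min, then NADPH regeneration system for 60 min at room temperature. Luciferin read by luminescence; normalized to 1.43 uM quinidine.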

Chain of Cytochrome P450 3A4 (Homo sapiens) (P08684 whole entry, looked up): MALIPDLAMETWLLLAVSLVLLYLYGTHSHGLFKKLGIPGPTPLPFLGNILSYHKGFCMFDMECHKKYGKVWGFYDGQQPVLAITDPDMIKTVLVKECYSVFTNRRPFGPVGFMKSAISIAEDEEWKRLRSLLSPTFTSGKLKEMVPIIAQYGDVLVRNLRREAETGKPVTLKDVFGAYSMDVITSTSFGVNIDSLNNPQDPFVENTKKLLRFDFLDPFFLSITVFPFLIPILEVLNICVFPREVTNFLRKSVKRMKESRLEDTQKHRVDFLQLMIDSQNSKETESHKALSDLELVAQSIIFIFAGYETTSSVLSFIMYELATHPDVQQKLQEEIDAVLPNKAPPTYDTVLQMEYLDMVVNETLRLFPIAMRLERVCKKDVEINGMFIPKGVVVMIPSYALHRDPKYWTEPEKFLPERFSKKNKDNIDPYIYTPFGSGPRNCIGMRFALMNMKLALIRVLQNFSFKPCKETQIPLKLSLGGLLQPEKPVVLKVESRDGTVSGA
Chain of 3',5'-cyclic-AMP phosphodiesterase 4B (Homo sapiens) (Q07343 whole entry, looked up): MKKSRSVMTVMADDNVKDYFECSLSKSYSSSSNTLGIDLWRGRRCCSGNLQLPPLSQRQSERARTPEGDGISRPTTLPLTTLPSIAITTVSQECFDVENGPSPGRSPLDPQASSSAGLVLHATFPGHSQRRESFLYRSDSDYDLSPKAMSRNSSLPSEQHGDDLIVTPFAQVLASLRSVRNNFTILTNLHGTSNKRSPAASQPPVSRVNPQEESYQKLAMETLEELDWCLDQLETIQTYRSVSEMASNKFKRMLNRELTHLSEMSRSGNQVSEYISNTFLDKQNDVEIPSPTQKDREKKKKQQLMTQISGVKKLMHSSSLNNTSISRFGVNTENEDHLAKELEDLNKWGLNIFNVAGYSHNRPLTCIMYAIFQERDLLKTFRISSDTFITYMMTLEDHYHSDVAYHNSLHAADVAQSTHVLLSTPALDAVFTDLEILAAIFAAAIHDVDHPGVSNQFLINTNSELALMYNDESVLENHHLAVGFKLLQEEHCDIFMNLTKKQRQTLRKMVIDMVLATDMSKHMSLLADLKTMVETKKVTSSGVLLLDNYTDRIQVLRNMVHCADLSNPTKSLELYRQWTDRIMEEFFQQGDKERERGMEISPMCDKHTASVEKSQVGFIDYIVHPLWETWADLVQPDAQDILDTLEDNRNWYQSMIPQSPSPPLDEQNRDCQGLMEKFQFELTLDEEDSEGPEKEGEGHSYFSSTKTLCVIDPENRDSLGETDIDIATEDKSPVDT
Chain of Cytochrome P450 2D6 (Homo sapiens) (P10635 whole entry, looked up): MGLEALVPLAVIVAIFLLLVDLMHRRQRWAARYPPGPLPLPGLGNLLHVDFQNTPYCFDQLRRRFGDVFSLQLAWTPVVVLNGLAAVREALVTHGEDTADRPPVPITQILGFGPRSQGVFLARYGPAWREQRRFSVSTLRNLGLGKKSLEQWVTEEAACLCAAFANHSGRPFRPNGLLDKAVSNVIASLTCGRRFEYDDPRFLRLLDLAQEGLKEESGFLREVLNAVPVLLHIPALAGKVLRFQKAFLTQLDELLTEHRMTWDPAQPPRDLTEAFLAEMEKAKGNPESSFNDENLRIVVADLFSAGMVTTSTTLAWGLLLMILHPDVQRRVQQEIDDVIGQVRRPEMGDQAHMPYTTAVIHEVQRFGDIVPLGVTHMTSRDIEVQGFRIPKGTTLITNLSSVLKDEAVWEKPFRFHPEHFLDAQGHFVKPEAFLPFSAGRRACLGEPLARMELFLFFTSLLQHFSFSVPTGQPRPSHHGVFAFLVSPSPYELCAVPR

SMILES	Potency [1]	Potency [2]	Potency [3]	outcome [4]	Potency (CP203)	Potency (CP260)	Potency (CP265)	Potency (CP335)	Potency (DFO2036)	Potency (DIV14)	Potency (W2)	Potency [5]	Potency [6]	Potency [7]	outcome [8]	Potency [9]
COc1cc(C2c3cc4c(cc3C(O[C@@H]3OC5COC(c6cccs6)OC5C(O)C3O)C3COC(=O)C23)OCO4)cc(OC)c1O (some centres undefined)	inactive	inactive	inactive	inactive	3790 nM (active)	1120 nM (active)	2820 nM (active)	1690 nM (active)	1120 nM (active)	1900 nM (active)	1200 nM (active)	–	–	–	–	–
NC(C(=O)O)[C@@H]1CC(Cl)=NO1 (some centres undefined)	–	inactive	inactive	–	3380 nM (active)	891 nM (active)	3160 nM (active)	1200 nM (active)	2000 nM (active)	2390 nM (active)	849 nM (active)	inactive	–	–	–	–
COC1C=CO[C@@]2(C)Oc3c(C)c(O)c4c(O)c(c(C=NN5CCN(C)CC5)c(O)c4c3C2=O)NC(=O)/C(C)=C\C=CC(C)C(O)[C@@H](C)C(O)C(C)[C@H](OC(C)=O)C1C (some centres undefined)	–	–	inactive	inactive	4260 nM (active)	1410 nM (active)	5010 nM (active)	953 nM (active)	3550 nM (active)	301 nM (active)	120 nM (active)	–	20300 nM (active)	inactive	–	–
C/C1=C2N=C(/C=C3N=C(/C(C)=C4\[N-]C(C)(C5N=C1C(C)(CCC(=O)NCC(C)OP(=O)([O-])O[C@H]1C(O)C(n6cnc7cc(C)c(C)cc76)O[C@@H]1CO)C5CC(N)=O)C(C)(CC(N)=O)C4CCC(N)=O)C(C)(CC(N)=O)C\3CCC(N)=O)C(C)(C)C/2CCC(N)=O.[CH2-]C1OC(n2cnc3c(N)ncnc32)C(O)C1O.[Co] (some centres undefined)	inactive	inactive	inactive	–	inactive	inactive	inactive	inactive	inactive	inactive	–	–	14400 nM (active)	–	–	–
CNC1CC(N)[C@H](O)[C@@H](O[C@@H]2OC(CO)C3OC4(OC(C(N)CO)C(O)C(O)C4O)O[C@@H]3[C@H]2O)C1O (some centres undefined)	–	inactive	inactive	inactive	inactive	inactive	inactive	inactive	inactive	inactive	–	inactive	inactive	inactive	–	–
CC(C)C1CCC(C(=O)NC(Cc2ccccc2)C(=O)O)CC1 (centres undefined)	–	inactive	inactive	inactive	inactive	inactive	inactive	inactive	inactive	inactive	inactive	inactive	inactive	inactive	–	–
C[C@]12CCC(=O)C=C1CCC1C2C(=O)C[C@]2(C)C1CC[C@]2(O)C(=O)CO (some centres undefined)	–	inactive	inactive	inactive	inactive	inactive	inactive	inactive	inactive	–	inactive	inactive	inactive	inactive	–	–
CN(C)CCCOC1C(C(O)CO)OC2OC(C)(C)O[C@@H]21 (some centres undefined)	–	inactive	inactive	–	inactive	–	inactive	inactive	inactive	inactive	inactive	inactive	inactive	inactive	–	–
CC/C=C\C[C@H]1C(=O)CC[C@@H]1CC(=O)O	–	–	–	–	–	–	–	–	–	–	–	inactive	–	–	inactive	inactive
CN1CC(=O)N=C1N	–	inactive	inactive	–	inactive	inactive	inactive	inactive	inactive	inactive	inactive	inactive	inactive	inactive	–	–
COC1C=CO[C@@]2(C)Oc3c(C)c(O)c4c(O)c(c5c(nc6cc(C)ccn65)c4c3C2=O)NC(=O)/C(C)=C\C=CC(C)C(O)[C@@H](C)C(O)C(C)[C@@H](OC(C)=O)C1C (some centres undefined)	inactive	inactive	inactive	inactive	–	11200 nM (active)	11200 nM (active)	13500 nM (active)	–	1070 nM (active)	1900 nM (active)	–	–	–	–	–
C[C@]1(c2ccccc2)OC(C(=O)O)=CC1=O	–	–	–	–	inactive	inactive	inactive	inactive	inactive	inactive	inactive	–	inactive	inactive	–	–
OCC1O[C@H](OC2C(CO)O[C@@](O)(CO)C2O)C(O)C(O)C1O (some centres undefined)	–	inactive	inactive	inactive	inactive	inactive	inactive	inactive	–	inactive	inactive	inactive	inactive	inactive	–	–
NCC1CCC(N)C(O[C@@H]2C(O)[C@H](O[C@H]3OC(CO)C(O)C(N)C3O)[C@@H](N)C[C@H]2N)O1 (some centres undefined)	–	–	inactive	–	inactive	inactive	inactive	inactive	inactive	inactive	–	inactive	inactive	–	–	–
